Results as given in the supplement of paper PMC10849652.
Targets with a hit are over-represented here; the source holds about 7,900 in all. About 0.6% of all pairs of compound and target were hits.

What follows are targets tested with Cc1cc(SCc2sc(-c3ccc(C(F)(F)F)cc3)nc2C)ccc1OCC(=O)O (assay: log2 fold change, soluble protein after heating vs DMSO (PISA); higher = thermal stabilisation; K562 cells, 10 uM, 30 min; active = over 0.2 and 3.5 SD of the protein, either way, in both replicates (recomputed)).
Method in brief: (§1)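 Thermal stability values are relative to control samples and come from duplicates. They are expressed as log2 fold changes. For measurement, K562 cells (2×10^6 cells/mL) received 10 μM compound for 30 min, and aliquots were heated for 3 min over 48°C-58°C, pooled, and extracted at 4°C in PBS with 0.5% NP-40. Soluble protein, the supernatant after 21,000xg for 90 min, was quantified by TMTpro 16plex LC-MS/MS with equalised channel sums.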

Sequence of UniProt P52895 (P52895 whole entry, looked up): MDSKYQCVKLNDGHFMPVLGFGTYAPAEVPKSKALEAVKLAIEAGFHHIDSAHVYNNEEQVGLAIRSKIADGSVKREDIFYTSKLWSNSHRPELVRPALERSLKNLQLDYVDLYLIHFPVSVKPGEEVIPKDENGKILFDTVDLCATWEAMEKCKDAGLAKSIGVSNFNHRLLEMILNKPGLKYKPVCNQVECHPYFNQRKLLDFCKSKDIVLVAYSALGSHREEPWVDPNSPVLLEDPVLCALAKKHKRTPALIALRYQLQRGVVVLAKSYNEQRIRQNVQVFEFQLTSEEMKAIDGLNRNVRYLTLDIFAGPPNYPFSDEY
Sequence of UniProt P42330 (P42330 whole entry, looked up): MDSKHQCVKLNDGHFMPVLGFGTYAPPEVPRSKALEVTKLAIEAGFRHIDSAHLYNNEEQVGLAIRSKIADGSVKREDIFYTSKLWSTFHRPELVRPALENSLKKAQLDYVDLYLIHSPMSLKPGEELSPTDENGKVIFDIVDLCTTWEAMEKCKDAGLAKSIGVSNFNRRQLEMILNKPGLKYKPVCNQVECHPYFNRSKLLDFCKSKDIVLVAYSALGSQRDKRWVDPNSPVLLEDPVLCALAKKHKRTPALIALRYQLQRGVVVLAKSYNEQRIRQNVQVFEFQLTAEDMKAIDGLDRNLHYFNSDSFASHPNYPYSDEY
Sequence of UniProt P11310 (P11310 whole entry, looked up): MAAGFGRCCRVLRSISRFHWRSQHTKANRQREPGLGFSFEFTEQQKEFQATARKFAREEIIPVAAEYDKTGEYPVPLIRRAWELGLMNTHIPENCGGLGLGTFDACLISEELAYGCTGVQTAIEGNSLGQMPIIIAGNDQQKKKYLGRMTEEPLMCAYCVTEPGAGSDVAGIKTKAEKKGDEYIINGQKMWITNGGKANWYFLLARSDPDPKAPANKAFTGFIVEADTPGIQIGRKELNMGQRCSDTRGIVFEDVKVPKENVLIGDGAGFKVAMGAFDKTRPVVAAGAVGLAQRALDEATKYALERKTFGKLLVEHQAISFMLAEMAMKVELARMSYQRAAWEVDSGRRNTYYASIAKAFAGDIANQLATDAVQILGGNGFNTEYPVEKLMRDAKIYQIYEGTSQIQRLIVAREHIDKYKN
Sequence of UniProt P18085 (P18085 whole entry, looked up): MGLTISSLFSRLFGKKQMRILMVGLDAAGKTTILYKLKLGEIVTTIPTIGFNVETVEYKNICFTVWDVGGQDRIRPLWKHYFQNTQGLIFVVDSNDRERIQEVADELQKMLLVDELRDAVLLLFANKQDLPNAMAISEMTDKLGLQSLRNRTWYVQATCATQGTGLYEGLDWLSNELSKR
Sequence of UniProt P33121 (P33121 whole entry, looked up): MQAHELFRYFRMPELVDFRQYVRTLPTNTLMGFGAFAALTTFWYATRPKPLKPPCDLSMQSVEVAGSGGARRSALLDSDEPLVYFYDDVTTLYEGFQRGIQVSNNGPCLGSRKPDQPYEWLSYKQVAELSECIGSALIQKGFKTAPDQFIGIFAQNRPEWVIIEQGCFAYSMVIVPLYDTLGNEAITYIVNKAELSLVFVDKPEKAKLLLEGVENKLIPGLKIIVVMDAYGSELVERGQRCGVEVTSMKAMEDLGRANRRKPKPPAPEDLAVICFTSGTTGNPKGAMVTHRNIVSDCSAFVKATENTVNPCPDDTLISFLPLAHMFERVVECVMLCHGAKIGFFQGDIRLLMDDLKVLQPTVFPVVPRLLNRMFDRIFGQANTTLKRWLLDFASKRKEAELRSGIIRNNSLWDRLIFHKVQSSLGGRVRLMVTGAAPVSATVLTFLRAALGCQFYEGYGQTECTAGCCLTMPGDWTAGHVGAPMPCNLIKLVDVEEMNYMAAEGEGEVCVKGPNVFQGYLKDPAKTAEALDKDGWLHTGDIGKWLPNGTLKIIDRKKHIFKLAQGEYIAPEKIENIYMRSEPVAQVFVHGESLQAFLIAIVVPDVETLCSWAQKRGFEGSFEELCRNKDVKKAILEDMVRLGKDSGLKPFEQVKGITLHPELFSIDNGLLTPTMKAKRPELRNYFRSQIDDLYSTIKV
Sequence of UniProt P49189 (P49189 whole entry, looked up): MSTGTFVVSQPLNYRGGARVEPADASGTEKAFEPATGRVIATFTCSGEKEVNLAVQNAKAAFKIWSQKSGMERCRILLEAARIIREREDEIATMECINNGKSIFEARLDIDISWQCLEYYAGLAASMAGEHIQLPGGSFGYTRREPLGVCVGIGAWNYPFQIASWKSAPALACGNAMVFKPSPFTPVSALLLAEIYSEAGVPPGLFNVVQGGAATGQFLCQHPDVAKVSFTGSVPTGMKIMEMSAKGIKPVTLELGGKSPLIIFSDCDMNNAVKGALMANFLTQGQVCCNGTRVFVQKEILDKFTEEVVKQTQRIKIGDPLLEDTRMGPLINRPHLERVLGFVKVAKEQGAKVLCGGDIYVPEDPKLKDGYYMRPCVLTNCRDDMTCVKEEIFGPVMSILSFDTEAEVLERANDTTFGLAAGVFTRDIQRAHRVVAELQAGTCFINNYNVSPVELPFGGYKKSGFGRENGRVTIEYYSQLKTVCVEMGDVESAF
Sequence of UniProt Q13733 (Q13733 whole entry, looked up): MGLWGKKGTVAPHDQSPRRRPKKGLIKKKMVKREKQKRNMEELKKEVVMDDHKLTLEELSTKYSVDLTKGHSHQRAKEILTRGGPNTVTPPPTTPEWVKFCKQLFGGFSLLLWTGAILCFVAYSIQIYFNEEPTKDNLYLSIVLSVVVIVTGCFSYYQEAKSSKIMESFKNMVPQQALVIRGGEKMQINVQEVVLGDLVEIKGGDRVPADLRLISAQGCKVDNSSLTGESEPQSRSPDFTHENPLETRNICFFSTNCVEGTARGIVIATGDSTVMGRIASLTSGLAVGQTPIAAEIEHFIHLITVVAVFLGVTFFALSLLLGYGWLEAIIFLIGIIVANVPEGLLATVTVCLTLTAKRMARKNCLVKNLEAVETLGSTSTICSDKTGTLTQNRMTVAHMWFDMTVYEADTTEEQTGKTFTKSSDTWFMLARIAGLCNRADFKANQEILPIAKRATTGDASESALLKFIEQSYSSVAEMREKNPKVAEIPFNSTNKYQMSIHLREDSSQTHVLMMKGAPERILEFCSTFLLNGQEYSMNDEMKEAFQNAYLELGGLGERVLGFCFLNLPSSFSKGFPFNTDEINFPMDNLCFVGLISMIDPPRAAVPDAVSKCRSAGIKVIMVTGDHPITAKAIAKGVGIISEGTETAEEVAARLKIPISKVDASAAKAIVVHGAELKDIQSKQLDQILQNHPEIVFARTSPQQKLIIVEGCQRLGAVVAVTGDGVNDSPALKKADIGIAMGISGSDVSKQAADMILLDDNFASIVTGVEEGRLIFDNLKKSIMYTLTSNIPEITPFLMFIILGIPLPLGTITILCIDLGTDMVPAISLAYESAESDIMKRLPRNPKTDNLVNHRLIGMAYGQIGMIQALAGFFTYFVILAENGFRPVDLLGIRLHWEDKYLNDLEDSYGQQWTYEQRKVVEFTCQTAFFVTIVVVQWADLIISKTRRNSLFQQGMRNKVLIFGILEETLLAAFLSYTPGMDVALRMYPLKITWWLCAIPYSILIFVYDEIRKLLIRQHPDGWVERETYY
Sequence of UniProt P30043 (P30043 whole entry, looked up): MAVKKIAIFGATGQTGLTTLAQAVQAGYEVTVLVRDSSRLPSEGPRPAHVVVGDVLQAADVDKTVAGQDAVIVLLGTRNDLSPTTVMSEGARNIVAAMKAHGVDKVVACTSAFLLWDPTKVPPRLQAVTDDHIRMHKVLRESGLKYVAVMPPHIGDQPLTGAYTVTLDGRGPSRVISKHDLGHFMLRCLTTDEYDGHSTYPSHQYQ
Sequence of UniProt Q92685 (Q92685 whole entry, looked up): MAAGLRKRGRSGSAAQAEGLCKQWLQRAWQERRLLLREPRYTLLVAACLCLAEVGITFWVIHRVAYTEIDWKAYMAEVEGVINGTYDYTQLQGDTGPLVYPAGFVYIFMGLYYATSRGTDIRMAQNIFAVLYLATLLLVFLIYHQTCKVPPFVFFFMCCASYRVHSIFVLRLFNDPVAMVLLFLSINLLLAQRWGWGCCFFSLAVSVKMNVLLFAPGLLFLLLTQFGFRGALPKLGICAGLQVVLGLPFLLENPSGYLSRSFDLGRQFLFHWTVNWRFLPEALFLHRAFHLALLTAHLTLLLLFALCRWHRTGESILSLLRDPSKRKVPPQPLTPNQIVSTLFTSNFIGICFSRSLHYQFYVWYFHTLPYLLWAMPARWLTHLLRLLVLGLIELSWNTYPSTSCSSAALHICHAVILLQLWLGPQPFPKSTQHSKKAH
Sequence of UniProt Q9Y3D8 (Q9Y3D8 whole entry, looked up): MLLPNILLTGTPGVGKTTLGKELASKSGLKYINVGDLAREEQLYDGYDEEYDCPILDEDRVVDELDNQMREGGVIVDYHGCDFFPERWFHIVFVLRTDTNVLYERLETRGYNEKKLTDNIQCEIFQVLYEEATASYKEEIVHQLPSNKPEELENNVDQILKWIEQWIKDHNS
Sequence of UniProt Q8N6S5 (Q8N6S5 whole entry, looked up): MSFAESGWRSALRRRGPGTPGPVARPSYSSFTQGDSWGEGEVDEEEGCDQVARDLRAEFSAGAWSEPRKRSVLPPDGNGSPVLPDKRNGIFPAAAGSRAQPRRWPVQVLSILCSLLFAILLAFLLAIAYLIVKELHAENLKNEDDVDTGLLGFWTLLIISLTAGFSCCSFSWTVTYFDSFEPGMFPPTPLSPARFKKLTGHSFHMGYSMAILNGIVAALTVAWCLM
Sequence of UniProt Q7L1Q6 (Q7L1Q6 whole entry, looked up): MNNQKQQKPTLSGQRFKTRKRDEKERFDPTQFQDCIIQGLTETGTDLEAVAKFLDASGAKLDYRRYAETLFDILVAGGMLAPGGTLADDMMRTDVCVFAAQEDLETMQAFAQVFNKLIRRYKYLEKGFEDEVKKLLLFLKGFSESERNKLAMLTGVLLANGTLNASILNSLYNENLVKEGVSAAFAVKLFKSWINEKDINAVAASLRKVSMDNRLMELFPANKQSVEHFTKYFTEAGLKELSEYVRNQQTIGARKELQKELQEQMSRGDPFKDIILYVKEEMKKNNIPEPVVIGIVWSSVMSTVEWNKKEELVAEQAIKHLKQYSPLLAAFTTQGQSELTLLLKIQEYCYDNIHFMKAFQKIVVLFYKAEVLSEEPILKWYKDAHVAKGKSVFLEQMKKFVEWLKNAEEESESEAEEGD

Target | log2 fold change
ALDH9A1 isoform 3 (UniProt P49189) | -0.002 (inactive)
ACSL1 (UniProt P33121) | 0 (inactive)
ACADM isoform 2 (UniProt P11310) | -0.01 (inactive)
AKR1C2 (UniProt P52895) | 0.098 (inactive)
ALG3 (UniProt Q92685) | 0.049 (inactive)
AKR1C3 (UniProt P42330) | 0.078 (inactive)
ARL6IP6 (UniProt Q8N6S5) | -0.042 (inactive)
AK6 (UniProt Q9Y3D8) | 0.065 (inactive)
APOB (UniProt P04114) | 0.007 (inactive)
BLVRB (UniProt P30043) | 0.002 (inactive)
ATP6AP1 (UniProt Q15904) | 0.055 (inactive)
ATP1A4 (UniProt Q13733) | 0.038 (inactive)
ARF4 (UniProt P18085) | 0.017 (inactive)
BZW1 isoform 3 (UniProt Q7L1Q6) | 0.181 (inactive)

These targets were tested with Cc1ccc(-n2nc(C(C)(C)C)cc2NC(=O)Nc2ccc(OCCN3CCOCC3)c3ccccc23)cc1 [doramapimod] in the same assay as above.
Method in brief: as §1

Target | log2 fold change
ACSL5 isoform 3 (UniProt Q9ULC5) | 0.059 (inactive)
ADK (UniProt P55263) | -0.039 (inactive)
ATP1B3 (UniProt P54709) | -0.042 (inactive)
BCCIP isoform 2 (UniProt Q9P287) | -0.008 (inactive)
ANKZF1 (UniProt Q9H8Y5) | -0.059 (inactive)
BRD8 isoform 2 (UniProt Q9H0E9) | 0.04 (inactive)
ALDH18A1 (UniProt P54886) | -0.146 (inactive)
AARSD1 isoform 3 (UniProt Q9BTE6) | -0.05 (inactive)
BRK1 isoform 2 (UniProt Q8WUW1) | -0.041 (inactive)
BST2 (UniProt Q10589) | 0.023 (inactive)
ATP6V1H (UniProt Q9UI12) | 0.038 (inactive)
ACACB (UniProt O00763) | 0.168 (inactive)
AHSA1 (UniProt O95433) | -0.029 (inactive)
ARL6IP4 (UniProt Q66PJ3) | 0.013 (inactive)
ABITRAM (UniProt Q9NX38) | 0.006 (inactive)
ABCC5 (UniProt O15440) | -0.023 (inactive)
BCAP29 isoform 2 (UniProt Q9UHQ4) | -0.024 (inactive)
ASH2L (UniProt Q9UBL3) | -0.068 (inactive)

Target | log2 fold change
ALG5 (UniProt Q9Y673) | -0.032 (inactive)
BCL9L (UniProt Q86UU0) | 0.006 (inactive)
APPL1 (UniProt Q9UKG1) | 0.032 (inactive)
AFDN isoform 5 (UniProt P55196) | 0.009 (inactive)
ALDH9A1 isoform 3 (UniProt P49189) | -0.004 (inactive)
ACSL1 (UniProt P33121) | -0.003 (inactive)
ACADM isoform 2 (UniProt P11310) | -0.059 (inactive)
AKR1C2 (UniProt P52895) | -0.036 (inactive)
ALG3 (UniProt Q92685) | 0.006 (inactive)
AKR1C3 (UniProt P42330) | -0.012 (inactive)
ARL6IP6 (UniProt Q8N6S5) | 0.03 (inactive)
AK6 (UniProt Q9Y3D8) | 0.008 (inactive)
APOB (UniProt P04114) | -0.288 (inactive)
BLVRB (UniProt P30043) | -0.027 (inactive)
ATP6AP1 (UniProt Q15904) | 0.045 (inactive)
ATP1A4 (UniProt Q13733) | -0.086 (inactive)
ARF4 (UniProt P18085) | -0.034 (inactive)
BZW1 isoform 3 (UniProt Q7L1Q6) | -0.008 (inactive)
